For 15 compounds, growth results are on record in PubChem BioAssay (NCI).

Compounds without any hit were thinned out: in the full panel of roughly 83,000, 20% have a hit.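 96-well plates, one dose, 48 hours. Percent growth reported; active if below 10.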 The source made the active and inactive calls.

This experiment concerns EKVX NSCLC. Kind of experiment: NCI-60 one-dose screen, 48 h (100 = growth as untreated, 0 = no growth, -100 = all killed). The note with it: 10 µM unless noted.
For the compound `O=C(Nc1ccc(NCCN2CCOCC2)nc1)c1ccc([N+](=O)[O-])cc1`, the growth was 87.2% (inactive).

Regarding `COP(=O)(OC)/C(=N\NS(=O)(=O)c1ccc(C)cc1)c1ccccc1`, the growth was 97.7% (inactive).

For the compound `CC(=O)Nc1ccc(/C=C/C(=O)c2ccccc2)cc1`, the growth is 112% (inactive).

In the case of `COc1ccc(CCNC2=CC(=O)CCC2)cc1OC`, the growth was 110% (inactive).

Consider `CCCCCCCCCCCCNC(=O)[C@H]1CSC(c2cc3ccccc3s2)N1` (stereo not given in full), for which the growth was -59.6% (active).

`COc1cc(Nc2ncccc2C(=O)NCc2cn(Cc3cccc(Oc4ccccc4)c3)nn2)cc(OC)c1`: the growth was 46.2% (inactive).

With `Cc1ccc(Cc2c(C=O)nc(N)[nH]c2=O)c2ccccc12`, the growth was 101% (inactive).

Turning to `COc1cc(/C=C/C(=O)c2cccc(-n3cc(-c4cc(OC)c(OC)c(OC)c4)[nH]c3=O)c2)cc(OC)c1OC`, the growth was 51.6% (inactive).

In the case of `CCCCCCCCCCCCNC(=O)[C@H]1CSC(c2ccsc2)N1` (stereo not given in full), the growth is -84% (active).

As to `O=c1[nH]c(NCc2ccccc2)nc2nc(Nc3ccc(NC(=S)Nc4ccccc4)cc3)nc(-c3ccc(O)cc3O)c12`, the growth is 63.2% (inactive).

In the case of `CCC(C)/C(=C\C#N)NCCCN/C(=C/C#N)C(C)CC` (stereo not given), the growth is 101% (inactive).

As to `Oc1ccccc1/C=N/NC(=S)NC1CC2C=CC1C2` (stereo not given), the growth is 95.3% (inactive).

With `CN1CCN(Cc2ccc(NC(=O)c3cncc(C#Cc4cnc(N)c5cnccc45)c3)cc2C(F)(F)F)CC1`, the growth is 2.4% (active).

Regarding `COC(OC)c1ccccc1`, the growth was 103% (inactive).

Take `CC(C)CSc1nc(NN)c(C#N)c(-c2ccc(F)cc2)n1`: the growth is 89.4% (inactive).
